Experimental findings from PubChem BioAssay AID2685 (National Center for Advancing Translational Sciences (NCATS), 2010) are described below.

In all, about 320,000 compounds went through this assay and about 2,100 (0.66%) were called active. Another 53% or so got no clear call; they are omitted. Calls come from the whole dose curve; as a rule, active = well fitted inhibition curve with a large enough effect in the signal ratio, with a control signal flat (not every such curve was filed as active); inconclusive = small, poorly fitted or top-dose-only effect, or effect the other way, or a change in a side signal; inactive = flat fitted curve, though single readings scatter; the % refers to the signal ratio. The full list was thinned out, with actives kept by preference.
Potency is the fitted concentration of half-maximal effect.

A short description of the assay: qHTS Assay for Lipid Storage Modulators in Drosophila S3 Cells.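 For cell number change: cells counted by Cell Tracker Red CMTPX staining in the red channel.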 For lipid storage change, negative = inhibition: % is set by controls: 0 for no effect and ±100 for the full control effect. Particulars: BODIPY lipid droplet fluorescence, 18-24 h, cells fed with added oleic acid; cell number change: measured here: cell count max response; series mostly up to 46.1 µM; lipid storage change, negative = inhibition: at the top concentration. In a few lines:
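Drosophila S3 cells got compounds at several concentrations plus oleic acid (400 uM solution). Laser-scanning cytometry with 488 nm excitation read lipid droplets at 500-530 nm and cells at 575-640 nm. Percent activity was relative to 20 uM Triacsin C.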
`Oc1cccc(CCC2CCCCN2Cc2cn[nH]c2-c2ccc3c(c2)OCO3)c1` (centres undefined): the “lipid storage change, negative = inhibition” value was 16.7% (inactive) and the cell number change is 7.37%.

For `Cc1cc(C(=O)N/N=C/c2ccc(-c3cccc(Cl)c3Cl)o2)n[nH]1`, the “lipid storage change, negative = inhibition” value was 2.75% (inactive) and the cell number change worked out at -7.33%.

`COc1ccc(/C=C2\N=C(c3ccccc3)N(c3ccc(C(=O)O)cc3)C2=O)cc1OC`: the “lipid storage change, negative = inhibition” value is -5.74% (inactive). Still for that read-out and setting: to `O=c1c(Cc2c(F)cccc2Cl)c(O)ccn1Cc1ccc(F)cc1` belongs -10.9% (inactive). Take `Oc1ccccc1N1CCN(c2ncnc3scc(-c4ccccc4)c23)CC1`: the Potency was 0.92 µM (active) and the cell number change was -12.6%.

Turning to `CC(C)c1cc(C(=O)O)c2cnn(C(C)C)c2n1`, the “lipid storage change, negative = inhibition” value is -12.7% (inactive) and the cell number change is -20.5%.

As for `CCC(=O)Nc1nc(C)c(-c2csc(Nc3cccc(C(=O)O)c3)n2)s1`, the “lipid storage change, negative = inhibition” value is -13.5% (inactive) and the cell number change is 10.2%. Consider `COC(=O)c1cc2c(=O)c3ccccc3oc2nc1C`, for which the outcome was inactive and the cell number change is 21.3%.

Regarding `CCOC(=O)c1sc2nc3n(c(=O)c2c1C)CCC3`, the “lipid storage change, negative = inhibition” value is 18.2% (inactive) and the cell number change was 7.44%. For `COc1ccc(NC(=O)N2CCCC(C(=O)NC(C)C)C2)cc1` (centres undefined) the same measures were 11.9% (inactive) and 10.2%. For `C/C=C\C=C\C(=O)Nc1cccc(C2=NOC3(C2)C[C@H](C(N)=O)N(C(=O)c2ccccc2C(=O)c2ccccc2)C3)c1` (some centres undefined) the same measures were 8.24% (inactive) and 1.47%. Consider `COc1cccc(CNC(=O)CC2Sc3ccccc3NC2=O)c1` (centres undefined), for which the “lipid storage change, negative = inhibition” value was -8.39% (inactive). On to `CC1CN(C(=O)c2cccc(C(=O)N3CC(C)OC(C)C3)c2)CC(C)O1` (centres undefined), for which the Potency was 18.4 µM (active) and the cell number change was 7.82%. For `COc1ccc(C2CC(O)(c3ccccc3)Oc3cc(OC)cc(OC)c32)cc1` (centres undefined), the “lipid storage change, negative = inhibition” value is -17.8% (inactive) and the cell number change is -14.8%. `Cc1nc2ccc(NS(=O)(=O)c3ccc(F)cc3F)cc2s1`: the Potency is 13 µM (active) and the cell number change was -1.41%. Consider `CS(=O)(=O)c1ccc(C(=O)NC2CCCCC2)cc1`, for which the “lipid storage change, negative = inhibition” value is 19.9% (inactive) and the cell number change was 6.12%. The matching figures for `CCCC(=O)Nc1c(-c2ccccc2Cl)c(=O)c2ccccc2n1C`: -11.9% (inactive) and 21.4%. Turning to `Cc1nc(SCC(=O)NC(=O)NCCC(C)C)c2c(-c3cccs3)csc2n1`, the “lipid storage change, negative = inhibition” value was 3.29% (inactive) and the cell number change was 8.46%.

As to `COc1ccc(N2CCN(C(=O)NC34CC5CC(CC(C5)C3)C4)CC2)cc1`, the compound was called inactive. With `O=C(Nc1ccnn1C1CCN(Cc2ccc(O)c(Cl)c2)CC1)C1CCCC1`, the “lipid storage change, negative = inhibition” value is -0.76% (inactive) and the cell number change came out at 6.1%. For `CC(=O)N1CCC(N2CCN(c3ccccc3F)CC2)CC1` the same measures were -6.18% (inactive) and -0.227%. With `COc1ccc(NCc2nnc(SCC(=O)Nc3ccc(OC)cc3OC)o2)cc1`, the “lipid storage change, negative = inhibition” value was 8.16% (inactive) and the cell number change was 8.92%. The matching figures for `CN(C)C(=O)c1cc(C(=O)c2ccccc2Br)c[nH]1`: 7.47% (inactive) and 10.8%. For `Cc1ccc(OCC(=O)NNC(=S)NC(=O)c2ccc(Br)o2)c(C)c1` the same measures were 19.1% (inactive) and 7.54%.

For `Cc1ccc(CS(=O)(=O)c2ncc(Cl)c(C(=O)Nc3ccc(OC(F)F)cc3)n2)cc1`, the Potency is 1.16 µM (active).

Regarding `COc1ccc(NC2=NC3(CCCCC3)N=C(N)N2)cc1`, the compound was classed as inactive and the cell number change came to -9.76%. With `O=S(=O)(NCc1ccccc1)c1ccc(Cl)cc1`, the “lipid storage change, negative = inhibition” value is -5.46% (inactive) and the cell number change worked out at -16.1%. For `CCOc1ccc(CCNC(=O)c2ccc(=O)[nH]c2)cc1OCC` the same measures were 2.9% (inactive) and 0.381%.

For `COc1ccc(C(=O)NCc2nnc(SCC(=O)N3CCCC3)o2)cc1`, the compound was classed as inactive. Turning to `COc1cccc(C2=NOC(C(=O)Nc3cccnc3Cl)C2)c1` (centres undefined), the “lipid storage change, negative = inhibition” value is 5.17% (inactive) and the cell number change is 3.11%. For `Cn1c(=O)n(CC(=O)O)c(=O)c2c1nc1n2CCCN1Cc1ccccc1` the same measures were -23.5% (inactive) and 6.57%. For `COc1ccc(CN(C)S(=O)(=O)c2nnc(NC(=O)c3ccccc3OC)s2)cc1OC`, the compound was called inactive and the cell number change is -3.88%. Consider `CCOC(=O)C1CCN(c2cc3c(cc2NC(=O)c2ccc(F)cc2)n(C)c(=O)n3C)CC1`, for which the result was inactive and the cell number change was -8.96%. `CCCCN1C(=O)/C(=C2\SC(N3CCOCC3)=NC2=O)c2ccccc21`: the Potency was 8.2 µM (active) and the cell number change is -1.69%.

For the compound `CCCOc1ccc(N2C(=O)CC(N3CCN(c4ccccc4F)CC3)C2=O)cc1` (centres undefined), the “lipid storage change, negative = inhibition” value was 11.8% (inactive) and the cell number change was -7.57%.

Turning to `CN1C(C(=O)Nc2ccc(F)cc2F)=CC(c2cccs2)=NS1(=O)=O`, the “lipid storage change, negative = inhibition” value was -7.04% (inactive) and the cell number change was determined as -0.288%. The matching figures for `C#CCOc1ccc(C2C3=C(CC(C)(C)CC3=O)N(CC(=O)O)C3=C2C(=O)CC(C)(C)C3)cc1`: -19.8% (inactive) and -0.525%. The matching figures for `COc1cccc(C(=O)Nc2nnc(-c3ccccc3)s2)c1`: -1.19% (inactive) and 0.556%.

As to `COc1cccc(NC(=O)COc2ccc(C(=S)N3CCN(C)CC3)cc2OC)c1`, the Potency is 8.2 µM (active). With `CCOc1ccccc1CNC(=O)CCCn1ncn2c(cc3occc32)c1=O`, the Potency was 29.1 µM (active) and the cell number change turned out to be -5.42%.

`CCOC(=O)CC(=O)CSc1nc2c(sc(=S)n2-c2ccccc2)c(=O)[nH]1`: the “lipid storage change, negative = inhibition” value is -9.14% (inactive) and the cell number change is 3.4%. Consider `CC(C)c1ccc(CNCCCSc2ncccn2)cc1`, for which the compound was called inactive and the cell number change was -5.03%. Turning to `N#Cc1nc(COc2ccc(Cl)cc2)oc1N1CCCC1`, the Potency is 23.1 µM (active) and the cell number change is -31%.
